Experimental data published in PubChem BioAssay (NCI).
The panel holds about 83,000 compounds, 20% with a hit somewhere; the sample as a whole holds those more often.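 Activity criterion: percent growth below 10, measured after cells in 96-well plates were exposed to a single compound concentration for 48 hours.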 Calls of active or inactive are those of the source.

What follows are molecules tested on MDA-MB-468 breast (assay: NCI-60 one-dose screen, 48 h (100 = growth as untreated, 0 = no growth, -100 = all killed)). Settings: 10 µM unless noted.
For COc1ccc(-c2nn(-c3ccc(NC(=O)c4ccc(Cl)c(Cl)c4)cc3)cc2-c2ccncc2)cc1Cl, the growth was 47% (inactive). For COc1cc(/C=C2\C(=O)N(CCOc3cc(O)c4c(=O)cc(-c5ccccc5)oc4c3)c3ccccc32)cc(OC)c1O, the growth was 89.6% (inactive). In the case of Fc1ccc(-c2ccnc3nc(-c4ccncc4)nn23)cc1, the growth is reported as 111% (inactive). With O=C1Nc2ccccc2/C1=C/c1cccs1 the growth was -20.2% (active). In the case of Cc1ccc(N2C(=O)/C(=C/C=C/c3ccco3)SC2=S)cc1, the growth is reported as 50.7% (inactive). CC(C)(C)OC(=O)N1CCN(CCn2cc(C(F)(F)F)c3c(Cl)ncnc32)CC1 was tested, and the growth was 19.4% (inactive). For Cc1ccc2c(C3C(C#N)=C(N)Oc4cc5ccccc5cc43)cc(=O)oc2c1 (configuration not stated), the growth was 30.3% (inactive). With CCN(CC)c1ccc(/C=C/C(=O)c2cccc(NS(C)(=O)=O)c2)cc1 the growth was 35.4% (inactive). COc1ccc2nc(Cl)c(Cn3nnc(Cc4ccccc4)n3)cc2c1 was tested, and the growth was 29.9% (inactive). CCOc1ccc(NC2=C(Cl)C(=O)c3nc(C)ccc3C2=O)cc1 was tested, and the growth was -95.2% (active). In the case of c1ccc2c(N=NSc3ncnc4nc[nH]c34)c3ccccc3nc2c1, the growth is reported as -55.1% (active). For CC1=Cc2ccccc2OC12C=Cc1ccccc1O2 (configuration not stated), the growth was 97% (inactive). For Nc1nc2c(c(=O)[nH]1)C1(C(=O)Nc3ccccc31)c1c(nc(N)[nH]c1=O)N2, the growth was 101% (inactive). In the case of COc1c(O)cc2oc3cc(O)c(CC=C(C)C)c(O)c3c(=O)c2c1C/C=C(\C)CCC=C(C)C, the growth is reported as 82.1% (inactive). In the case of O=C(c1ccccc1)N(C(=S)NCCc1ccc(Cl)cc1)c1ccc(Cl)cc1, the growth is reported as 16.7% (inactive). For Cc1nc(Nc2ccc(N)cc2)c2ccccc2n1, the growth was 86.9% (inactive). In the case of O=C(CSc1nc2ccc([N+](=O)[O-])cc2[nH]1)Nc1ccc(F)c(Cl)c1, the growth is reported as -14.9% (active). In the case of COc1ccc(/C(=N\NC(N)=S)c2ccc(Cl)cc2)cc1OC, the growth is reported as 15.9% (inactive). In the case of N/C(=N\C(N)=N\c1nc2ccccc2s1)c1cccc(Cl)c1, the growth is reported as 110% (inactive). In the case of CCOC(=O)C1=C(C)NC(C)=C(C(=O)OCC)C1(C)C, the growth is reported as 98.8% (inactive). In the case of CN1C(=O)N(C)C2C1NN=c1s/c(=C\c3ccc([N+](=O)[O-])cc3)c(=O)n12 (configuration not stated), the growth is reported as 53.4% (inactive). With O=c1[nH]c2c(s1)CCCC2CN1CCCCC1 (configuration not stated) the growth was 109% (inactive). COc1ccccc1NC(=O)C1CC(c2ccc(F)cc2)=NO1 (configuration not stated) was tested, and the growth was 99.7% (inactive). Cc1[nH]c(-c2cc(N)ccc2Cl)c2c1C(=O)CCCC2 was tested, and the growth was -5.42% (active). For CC(C)CNCC(O)COc1ccc(C(C)(C)c2ccc(OCC(O)CNCC(C)C)cc2)cc1 (configuration not stated), the growth was 62.5% (inactive). For Cc1ccc(C)c2c1CCC2C(C)C (configuration not stated), the growth was 106% (inactive). With OCC(CO)(CCl)CCl the growth was 107% (inactive).
